Screens as filed in PubChem BioAssay.
SUMO Mot1 rescue: yeast Mot1-301 growth rescue at high temperature, primary screen, SUMOylation pathway inhibitor project, S. cerevisiae, ATP luminescence, 38.5C | S. cerevisiae Mot1-301 growth rescue; percent above DMSO median, 100 means doubled | growth rescue, % at 18.8 µM | 320,000 tested, 1% active | AID 2716, 2010;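 active = every valid replicate shows activation above 250% relative to neutral control wells; inactive = the rest, any valid replicate at or below 250%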
Bfl-1 A1 inh: caspase 3/7 activation in MEF A1-2A-BIM cells, primary screen, A1 inhibitor project, cell-based, luminescence, HTS. 330,000 tested, 0.066% active. caspase activation, % (no concentration beside the values). Caspase-Glo 3/7 luminescence, 3 h; percent of clofoctol response, vehicle zero;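 active = over half of replicate activation scores above 10%, or exactly half above 10 with the replicate mean above 10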
VLA-4 inh: inhibition in human VLA-4 binding assay, primary screen, VLA-4 allosteric modulator project, MLPCN library, flow cytometry, VLA-4 expressing cells. Integrin alpha-4 (Homo sapiens), P13612. inhibition, % (about 7 µM as worked out from the volumes in the protocol). ligand binding flow cytometry. 330,000 tested, 0.2% active; in the data active = inhibition above about 50%
Target sequence (P13612 whole entry, looked up): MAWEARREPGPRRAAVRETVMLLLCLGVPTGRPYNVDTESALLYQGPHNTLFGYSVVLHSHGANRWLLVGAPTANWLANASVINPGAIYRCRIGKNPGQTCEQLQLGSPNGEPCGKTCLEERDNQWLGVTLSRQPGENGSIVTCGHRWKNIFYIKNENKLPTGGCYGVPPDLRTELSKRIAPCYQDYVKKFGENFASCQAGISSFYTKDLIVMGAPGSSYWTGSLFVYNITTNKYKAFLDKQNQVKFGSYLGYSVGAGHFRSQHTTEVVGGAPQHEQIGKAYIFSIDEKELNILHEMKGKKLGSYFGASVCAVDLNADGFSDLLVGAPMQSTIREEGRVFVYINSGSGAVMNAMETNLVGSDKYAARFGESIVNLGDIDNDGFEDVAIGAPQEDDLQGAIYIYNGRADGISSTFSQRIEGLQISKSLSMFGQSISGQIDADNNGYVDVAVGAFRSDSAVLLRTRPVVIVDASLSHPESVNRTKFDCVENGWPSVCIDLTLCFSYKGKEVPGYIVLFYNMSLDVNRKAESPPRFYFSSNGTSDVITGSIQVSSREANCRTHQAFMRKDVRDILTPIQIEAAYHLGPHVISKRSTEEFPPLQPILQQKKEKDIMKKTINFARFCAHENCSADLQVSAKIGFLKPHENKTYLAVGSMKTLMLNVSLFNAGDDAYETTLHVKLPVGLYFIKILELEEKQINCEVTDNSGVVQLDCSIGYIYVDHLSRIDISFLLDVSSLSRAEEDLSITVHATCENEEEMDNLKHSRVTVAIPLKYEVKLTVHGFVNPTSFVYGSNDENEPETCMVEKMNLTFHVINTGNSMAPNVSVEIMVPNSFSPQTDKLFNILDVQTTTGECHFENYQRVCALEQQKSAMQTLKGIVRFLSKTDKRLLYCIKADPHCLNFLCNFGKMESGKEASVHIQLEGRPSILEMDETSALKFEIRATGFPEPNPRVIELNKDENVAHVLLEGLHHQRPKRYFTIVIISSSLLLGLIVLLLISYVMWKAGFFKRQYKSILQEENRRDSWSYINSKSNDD
Efflux pump inh: inhibitors of Candida efflux pumps in yeast, primary screen, S. cerevisiae, Nile Red, multiplex. S. cerevisiae Candida pump triplex. inhibition, % at 10 µM. 330,000 tested, 0.44% active;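 active = plate passing quality check with inhibition over a set limit, or well fluorescence over plate mean plus 4 SD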;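 note: Nile Red retained in pooled yeast measured as flow cytometry median fluorescence; higher means more Nile Red kept so more efflux inhibition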
AHR act: AHR activators, primary screen, cell-based, luminescence, luciferase reporter, human. AHR-responsive luciferase reporter cells. activation, % at 5 µM. 320,000 tested, 2.5% active; in the data active = activation above about 47%
ALR H2O2 inh: inhibitors of human ALR sulfhydryl oxidase, primary screen, biochemical, H2O2 detection, HRP-luminol luminescence, single point; FAD-linked sulfhydryl oxidase ALR (Homo sapiens), P55789; purified ALR, DTT oxidation; inhibition, % (concentration not given with the values); 290,000 tested, 3.8% active;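 active = mean replicate inhibition above about 79%, with every replicate also reaching it, limit read from the data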
AHR act cf: AHR activators, confirmation, cell-based, luminescence, luciferase reporter, human. human cells, AHR-responsive luciferase reporter. activation, % at 9 µM. 2,300 tested, 87% active. shares compounds with AHR act; in the data active = activation above about 49%;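 note: HepG2 hepatoma cells carrying a DRE-driven firefly luciferase reporter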
PXR act counter: human PXR activators, counter-screen for AHR activator project, cell-based, luciferase luminescence; shares compounds with AHR act; cell-based PXR reporter; activation, % at 11.6 µM; 2,300 tested, 88% active; AID 434939, 2010; in the data active = activation above about 11%;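 note: human hepatoma DPX-2 cells expressing full-length human PXR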
Numbers stand for hits; 0 = inactive; ? = inconclusive; - = not tested or not shown. Rows were chosen to be rich in hits. Some 7.2% of all compounds tested hit in one or more screens of this group.

SMILES | SUMO Mot1 rescue | Bfl-1 A1 inh | VLA-4 inh | Efflux pump inh | AHR act | ALR H2O2 inh | AHR act cf | PXR act counter
C=C(C)CNC(=S)NN=C1c2ccccc2-c2ccccc21 | 0 | 0 | 0 | 0 | 92.3 | 0 | 87.5 | 55.3
Cc1cc(Nc2ccc(Cl)cc2)n2nnnc2n1 | 0 | 0 | 0 | 0 | 143.3 | - | 90.6 | 13.8
COc1ccc(NC(=O)c2cc(S(=O)(=O)N3CCCC3)ccc2C)cn1 | 0 | ? | 0 | 0 | 0 | 0 | - | -
Cc1ccc(-c2nc(Nc3ccccc3)n[nH]2)cc1 | 0 | 0 | 0 | 0 | 121.9 | 0 | 110.9 | 0
CNc1c(NS(=O)(=O)c2ccc(OC)c(Cl)c2)c(=O)oc2ccccc12 | 0 | 0 | 0 | 0 | 0 | 0 | - | -
COc1cc(NC(=O)c2noc(C)c2[N+](=O)[O-])c(OC)cc1Cl | 0 | 0 | 0 | 0 | 79.7 | 0 | 102.1 | 30.2
O=C(Nc1ccn(Cc2ccccc2)n1)c1ccc2c(c1)OCO2 | 0 | 0 | 0 | 0 | 112 | 0 | 77 | 43
O=C(Nc1ccc2c(c1)OCO2)c1ccc(Br)c(S(=O)(=O)N2CCCC2)c1 | 0 | 0 | 0 | 0 | 87 | - | 0 | 154
COc1cc(CNc2ccc3[nH]c(=O)[nH]c3c2)cc(Br)c1OCc1ccc(F)cc1 | 0 | 0 | 0 | 0 | - | 0 | - | -
COc1cc(OC)cc(C(=O)Nc2ccc(Cn3ccnc3)cc2)c1 | 0 | 0 | 0 | 0 | 0 | 0 | - | -
C=C1C(=O)O[C@@]23[C@H]1CC[C@@H](C)[C@@H]2CC[C@@]1(C)O[C@@H]31 | 0 | 0 | 0 | 0 | 0 | 0 | - | -
Nc1c(C(=O)c2ccc(F)cc2)oc2ccccc12 | 0 | 0 | 0 | 0 | 92.2 | 0 | 155.9 | 16.5
Brc1ccccc1/C=N/Nc1ccc2ccccc2n1 | 0 | 0 | - | 0 | 94 | - | 131 | 14
NS(=O)(=O)c1cc([N+](=O)[O-])ccc1NCc1cccnc1 | 0 | 0 | 0 | 0 | 0 | 0 | - | -
Brc1cc(Br)cc(CN2CCSCC2)c1 | 0 | 0 | 0 | 0 | 0 | 0 | - | -
CC(=O)NC(Cc1ccc(F)cc1)C(=O)NC1CCN(c2ncccc2[N+](=O)[O-])CC1 (centres undefined) | 0 | 0 | 0 | 0 | 0 | 0 | - | -
COc1ccccc1-c1sc2cc3c(cc2c1C#Cc1ccccn1)OCO3 | 0 | 0 | 0 | 0 | 103.9 | 0 | 115.5 | 176.3
Cc1nc2c3ccccc3nc(NNC(=O)CCC(=O)NCCN3CCN(c4ccccc4F)CC3)n2n1 | 0 | 0 | 0 | 0 | 0 | 0 | - | -
Cc1ccc(/C=N/Nc2ccc(Cl)c(C(=O)O)c2)s1 | 0 | 0 | 0 | 0 | 0 | 0 | - | -
Cc1cccc(-n2c(=O)[nH]c3c(C(N)=O)nc(-c4ccccc4Cl)nc32)c1 | 0 | 0 | 0 | 0 | 93.9 | 0 | 71.7 | 11.6
O=C(CN1C2=NCCN2c2ccccc21)c1ccc(Br)cc1 | 0 | 0 | 0 | 0 | 112.3 | 0 | 71.3 | 20.9
CCN(CC)C(=O)c1ccc(-c2nnc(Nc3ccc(O)cc3)c3ccccc23)cc1 | 0 | 0 | 0 | 0 | 0 | 0 | - | -
COc1ccc(-c2nc(C(N)=O)c3[nH]c(=O)n(-c4cccc(C)c4)c3n2)c(OC)c1 | 0 | 0 | 0 | 0 | 97.6 | 0 | 66.7 | 20.2
Cn1c(SCC(=O)NCCc2ccccc2)nc2c([nH]c3ccccc32)c1=O | 0 | 0 | 0 | 0 | 118.2 | - | 91.1 | 114.7
O=C(c1ccccc1)c1c(O)cc(-c2ccccc2)oc1=O | 0 | 0 | 0 | 0 | 0 | 0 | - | -
SMILES | SUMO Mot1 rescue | Bfl-1 A1 inh | VLA-4 inh | Efflux pump inh | AHR act | ALR H2O2 inh | AHR act cf | PXR act counter
O=C(COC(=O)c1ccc(Cl)nc1)Nc1ccccc1OC(F)F | 0 | 0 | 0 | 0 | 0 | 0 | - | -
C/C(N)=C(/C#N)C(=O)CSc1nc(C2CCCCC2)n(-c2ccccc2)n1 | 0 | 0 | 0 | 0 | 0 | 0 | - | -
CC(C)C(C(=O)NCC1CCCO1)N(C(=O)CNS(=O)(=O)c1ccccc1)C1CCCCC1 (centres undefined) | 0 | 0 | 0 | 0 | 0 | 0 | - | -
COCc1[nH][nH]c(=O)c1C=Nc1ccc(C(F)(F)F)cc1 | 0 | 0 | 0 | 0 | 0 | 0 | - | -
COc1cccc(-c2nc(C(N)=O)c3[nH]c(=O)n(-c4ccccc4)c3n2)c1OC | 0 | 0 | 0 | 0 | 87.7 | 0 | 61.4 | 10.3
O=C(Nc1ccc2c(c1)OCO2)c1ccc2c(c1)OCO2 | 0 | 0 | 0 | 0 | 91 | 0 | 0 | 18
O=C(CN1C2=NCCN2c2ccccc21)c1ccc(Br)s1 | 0 | 0 | 0 | 0 | 93.8 | 0 | 81.3 | 13.6
CC(=O)Nc1ccc(/C=C(\C#N)S(=O)(=O)c2ccc(C)cc2)cc1 | 0 | 0 | 0 | 0 | 0 | 0 | - | -
Fc1ccc(/C=N/n2c(-c3cccs3)n[nH]c2=S)cc1 | 0 | 0 | 0 | 0 | 0 | 0 | - | -
CC1CCCC(NC(=O)CN2CCN(S(=O)(=O)c3cccs3)CC2)C1C (centres undefined) | 0 | 0 | 0 | 0 | 0 | - | - | -
Fc1cccc(CN2CCN(Cc3nc(CCc4ccccc4)no3)CC2)c1 | 0 | 0 | 0 | 0 | 0 | 0 | - | -
O=C(Nc1cccnc1)c1sc(Nc2ccccc2F)nc1-c1ccccc1 | 0 | 0 | 0 | 0 | 0 | 0 | - | -
Cc1cccc(COC(=O)CCCNC(=O)c2ccc(Cl)cc2)c1 | 0 | 0 | 0 | 0 | 0 | 0 | - | -
O=C(N/N=C/c1sc(N2CCOCC2)nc1-c1ccccc1)c1ccc(O)cc1 | 0 | 0 | 0 | 0 | 94.6 | 0 | 48.9 | 11.5
S=C(NCc1ccco1)Nc1ccc(Br)cn1 | 0 | 0 | 0 | 0 | 81.2 | 0 | 59.3 | 16.5
O=c1c2[nH]c3ccc(F)cc3c2ncn1CCCn1ccnc1 | 0 | 0 | 0 | 0 | 95.7 | 0 | 81.4 | 17.5
Nc1c2c(nc3ccccc13)N(c1ccccc1)CC2 | 0 | 0 | 0 | 0 | 142.7 | 0 | 105.1 | 22.3
Nc1ccc2nn(-c3ccc(F)cc3)nc2c1 | 0 | 0 | 0 | 0 | 106.5 | 0 | 0 | 14.2
COc1cc(CNC(=O)C2CCC(=O)N(C3CCCCCC3)C2)cc(OC)c1 (centres undefined) | 0 | 0 | 0 | 0 | 0 | 0 | - | -
Cn1c(SCC(=O)NCc2ccc(F)cc2)nc2c([nH]c3ccccc32)c1=O | 0 | 0 | 0 | 0 | 126.3 | 0 | 96.9 | 90.5
CCC1(c2ccc(Cl)cc2)NC(=S)N(c2ccccc2)N1 (centres undefined) | 0 | 0 | 0 | 0 | 80.4 | 94.5 | 82.3 | 12.0
Cc1nn(Cc2ccc(F)cc2)c(Cl)c1/C=N/NC(=O)c1ccccc1 | 0 | 0 | 0 | 0 | 0 | 0 | - | -
O=C(Nc1cccnc1)Nc1ccc2c(c1)OCO2 | 0 | 0 | 0 | 0 | 85 | 0 | 91 | 16
CC(=O)c1ccc(N2CCN(S(=O)(=O)c3ccc(-c4cnc(C5CC5)o4)cc3)CC2)cc1 | 0 | 0 | 0 | 0 | 0 | 0 | - | -
COc1cc([C@H]2c3[nH]c4ccccc4c3C[C@H]3C(=O)N4[C@@H](c5cc(OC)c(OC)c(OC)c5)c5[nH]c6ccccc6c5C[C@H]4C(=O)N23)cc(OC)c1OC | 0 | 0 | 0 | 0 | 0 | 0 | - | -
